Most compounds without a hit are left out; they make up all but 4.7% or so of the library.
rCAG binder: r(CAG) repeat RNA binding; TO-PRO-1 dye displacement fluorescence; inhibition, % at 3 µM; hit rate 1.3% among 370,000;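 active = inhibition above the plate cutoff, the mean of all test compounds on that plate plus 3 SD, cut at about 35% in these data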;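 note: higher means more dye released from RNA so lower well fluorescence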
ADAM17 inh: ADAM17 inhibition, QFRET primary screen | P78536 | recombinant ADAM17, EDANS/DABCYL FRET peptide cleavage | inhibition, % at 6.95 µM | hit rate 0.83% among 370,000;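 active = inhibition above the mean of compounds lying between control limits plus 3 SD, set per campaign, cut at about 8.5% in these data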
ADAM10 inh: inhibits human ADAM10 | inhibition, % at 7 µM | hit rate 0.62% among 370,000 | recombinant ADAM10, EDANS/DABCYL FRET peptide cleavage, 3 h | O14672 | AID 720582;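 active = inhibition above a per-campaign cutoff equal to the mean of compounds falling between control-based bounds plus 3 SD, cut at about 20% in these data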
MPTP block: permeability transition pore inhibition. isolated mouse mitochondria, Ca2+ swelling absorbance, 30 min. inhibition, % at 10 µM. hit rate 1.4% among 360,000. AID 602449;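 active = inhibition of 50% or more, scaled per plate between neutral and stimulator controls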
Pemphigus Ab inh: human desmoglein-3 autoantibody binding inhibition; AID 588358; hit rate 0.48% among 310,000; P32926; binding (percent of control), % at 10 µM; DSG3-coupled beads, scFv-anti-DSG3-GFP binding, flow cytometry; hits give low values;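 active = binding more than 3 SD below its plate's average and above zero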;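 note: hits lower antibody fragment binding to DSG3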
KLK7 zymogen act: activates the human kallikrein-7 zymogen; P49862; purified proKLK7, EDANS-DABCYL substrate fluorescence; 100% is mature enzyme control, 0% vehicle; activation, % at 7 µM; hit rate 0.9% among 370,000;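 active = activation above the mean of all tested compounds plus 3 SD, computed per campaign excluding outliers beyond control limits, cut at about 13% in these data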
Target sequence (P49862 whole entry, looked up): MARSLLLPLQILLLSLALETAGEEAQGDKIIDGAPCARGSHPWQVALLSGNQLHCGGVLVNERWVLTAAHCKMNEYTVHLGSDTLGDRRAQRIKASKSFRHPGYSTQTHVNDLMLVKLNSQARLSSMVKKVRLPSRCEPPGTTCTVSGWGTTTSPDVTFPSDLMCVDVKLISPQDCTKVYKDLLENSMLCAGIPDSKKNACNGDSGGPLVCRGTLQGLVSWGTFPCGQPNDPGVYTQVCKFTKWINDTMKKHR
MPTP counter: mitochondrial membrane potential, counter-screen; isolated mitochondria, Rhodamine 123 fluorescence; inhibition, % at 10 µM; hit rate 78% among 5,000; shares compounds with MPTP block; in the data active = inhibition above about 22%
MPTP swell DR: dose response confirmation of mitochondrial permeability transition pore inhibitors. IC50, µM. hit rate 58% among 780. shares compounds with MPTP block. isolated mitochondria swelling, absorbance; in the data active = IC50 below about 20 µM
MPTP cs DR: active in counter-screen for permeability transition pore inhibitors | shares compounds with MPTP block | isolated mitochondria counterscreen, fluorescence read-out | IC50, µM | hit rate 49% among 780; in the data active = IC50 below about 80 µM
Each line names hits and unclear results; the compound was inactive in the other large screens (follow-up assays come after a bar, where shown).

CCCCn1c(N)c(-c2nc3ccccc3s2)c2c([N+](=O)[O-])nn(CC)c(=O)c21	MPTP block 92 | MPTP counter inactive | MPTP swell DR 20 | MPTP cs DR 18
CN(C)CCNc1ncnc2c1cnn2-c1ccc(Cl)cc1	MPTP block 78 | MPTP counter inactive | MPTP swell DR 8.4 | MPTP cs DR inactive
O=C(Nc1cc(Oc2ccc(Cl)cc2)cc([N+](=O)[O-])c1)c1ccco1	MPTP block 91 | MPTP counter 74
COc1ccc(C(CNC(=O)c2oc3cc(C)c(Cl)cc3c2C)N2CCCCC2)cc1 (centres undefined)	MPTP block 71.3 (no result: rCAG binder, ADAM17 inh, ADAM10 inh, Pemphigus Ab inh, KLK7 zymogen act) | MPTP counter inactive | MPTP swell DR inactive | MPTP cs DR inactive
Cc1ccc(C)c(S(=O)(=O)N(C)c2ccc(OC(=O)CN3C(=O)NC4(CCCC4)C3=O)cc2)c1	none
COc1ccc(CN(C)c2ccc(S(=O)(=O)N3CCN(C)CC3)cc2[N+](=O)[O-])cc1OC	MPTP block 97 | MPTP counter 99
CC1(C)CC(=Cc2cc(O)ccc2[N+](=O)[O-])C(=O)c2ccccc21	MPTP block 91.1 (no result: rCAG binder, ADAM17 inh, ADAM10 inh, KLK7 zymogen act) | MPTP counter 93.7
Cc1cc(C)nc(SCC(=O)Nc2ccc(N3CCOCC3)c(Cl)c2)n1	MPTP block 61 | MPTP counter 78
O=c1[nH]nc(SCc2nnc(-c3cccc(Cl)c3)o2)n1C1CCCCC1	MPTP block 73 | MPTP counter 33
O=C(NNC(=O)c1cc(Br)ccc1O)c1csc(N2CCOCC2)n1	none (no result: rCAG binder, ADAM17 inh, ADAM10 inh, KLK7 zymogen act)
CC(NC(=S)NC1CCC(C(C)(C)C)CC1)c1ccccc1 (centres undefined)	MPTP block 55 | MPTP counter 87
CCOc1cc(N2CCC(O)CC2)ccc1Nc1ncc2c(n1)N(C)c1ccccc1C(=O)N2C	none (no result: MPTP block, Pemphigus Ab inh)
COc1ccc(NC(=O)c2cccc(Oc3ccccc3)c2)cn1	none
COc1cccc(-c2csc(N3CCN(C(=S)Nc4ccc(Cl)cc4)CC3)n2)c1	MPTP block 64.5 | MPTP counter 69.9
O=C(Nc1ccc([N+](=O)[O-])cc1)Nc1ccc(N2CCOCC2)c2nonc12	MPTP block 96 | MPTP counter 58
CC(C)CC(=O)NC(=S)Nc1ccc(N2CCN(C(=O)c3cccs3)CC2)cc1	MPTP block 93.2 | MPTP counter 63.7
COC(=O)c1ccc2c(c1)sc(=NC(=O)CCS(=O)(=O)c1ccccc1)n2C	none
CCC(C)NCC(=O)Nc1ccc(-c2nc3cc(NC(=O)CNC(C)CC)ccc3o2)cc1 (centres undefined)	MPTP block 74 (no result: Pemphigus Ab inh) | MPTP counter inactive | MPTP swell DR 16 | MPTP cs DR 36
COc1ccc(N2CCC(CNC(=O)Nc3ccc(Cl)cc3)C2)cc1 (centres undefined)	MPTP block 90.7 | MPTP counter 74.6
O=C(Nc1nnc(C2CC2)s1)c1ccc(Cl)c(S(=O)(=O)N2CCc3ccccc3C2)c1	MPTP block 51 | MPTP counter 60
CC(=O)N(c1nc2ccccc2s1)N1C(=O)c2ccccc2C1=O	none (no result: MPTP block, Pemphigus Ab inh)
Cc1cc(NC(=O)Nc2ccc(Cl)cc2)no1	none
Cn1c(SCc2ccccn2)nc2c1c(=O)[nH]c(=O)n2C	none
Cn1nc(C(C)(C)C)c([N+](=O)[O-])c1C(=O)Nc1ccc(Br)cc1	MPTP block 80 | MPTP counter 93
O=C(CSc1nc(Nc2ccccc2)nc(N2CCOCC2)n1)Nc1ccc([N+](=O)[O-])cc1	MPTP block 74 | MPTP counter 70
CC(C(=O)N1CCc2ccccc21)N1CCN(S(=O)(=O)c2ccc3c(c2)OCCCO3)CC1 (centres undefined)	none
O=C(O)CCN1C(=O)/C(=C\c2ccc(-c3nc4ccccc4s3)o2)SC1=S	MPTP block 89 (no result: rCAG binder, ADAM17 inh, ADAM10 inh, KLK7 zymogen act) | MPTP counter inactive
C[C@H](O)[C@@H]1C(=O)N2CCc3c([nH]c4c(-c5ccccc5)cccc34)[C@@H]2C[C@@H]1N(C)CC1CCCCC1	none (no result: MPTP block, Pemphigus Ab inh)
COC(=O)N1Cc2ccnnc2CC1c1ccccc1-c1ccc(F)cc1 (centres undefined)	none (no result: MPTP block, Pemphigus Ab inh)
O=[N+]([O-])c1cccc(NC(=S)NCCc2ccccc2)c1	MPTP block 95 | MPTP counter 96
CCOc1ccccc1N1CCN(C(=O)Nc2ccc(F)c(Cl)c2)CC1	MPTP block 88 | MPTP counter 93
FC(F)Oc1ccc(NC(=S)NC2CCSc3ccccc32)cc1 (centres undefined)	MPTP block 83.2 (no result: Pemphigus Ab inh) | MPTP counter 79.0
c1ccc(CCNc2ncnc3ccccc23)cc1	MPTP block 96 | MPTP counter 103
CN(C)CCCNC(=O)C[C@@H]1CC[C@@H]2[C@H](COc3ccc(NC(=O)c4cccc(F)c4)cc3C(=O)N2C)O1	none (no result: MPTP block, Pemphigus Ab inh)
CN1C[C@@H]2[C@@H]3C(=O)N(Cc4ccccc4)C(=O)[C@@H]3[C@](C)(C1=O)N2C(=O)c1ccc(F)cc1	none
CC(=O)N1CCc2cc(Br)c(S(=O)(=O)NCc3ccc(Cl)cc3)cc21	none (no result: MPTP block, Pemphigus Ab inh)
CS(=O)(=O)Nc1cccc(C2=NN(C(=O)CCC(=O)O)C(c3cccs3)C2)c1 (centres undefined)	none
COc1ccccc1CNc1ncnc2sccc12	MPTP block 52 | MPTP counter 76
CC1CC(C)CN(S(=O)(=O)c2cc3c(cc2Cl)NC(=O)CO3)C1 (centres undefined)	none
COc1ccc(NC(=O)c2cccc(S(=O)(=O)Nc3ccc(Br)cc3)c2)cn1	MPTP block 97 | MPTP counter 80
COc1cccc(NC(=O)CCN2C(=O)c3ccccc3Sc3ncccc32)c1	none
Cc1ccc(S(=O)(=O)N2CCOCC2)cc1NC(=O)c1cc([N+](=O)[O-])ccc1N1CCOCC1	none
O=C1c2cc(CO)cc(O)c2C(=O)c2c(O[C@@H]3OC(CO)[C@@H](O)[C@@H](O)[C@@H]3O)cccc21 (some centres undefined)	none
CC(C)N(C(=O)COC(=O)c1cc(Cl)cc(Cl)c1N)C(C)C	none
CC(=O)NC(NC(=S)Nc1cccc(Br)c1)C(Cl)(Cl)Cl (centres undefined)	MPTP block 95.0 | MPTP counter 76.5
O=C(Nc1ccc(NC(=O)c2cccc([N+](=O)[O-])c2)cc1)c1cccc([N+](=O)[O-])c1	none
COC(=O)[C@]12C[C@H](CC(=O)N3CCN(C(=O)c4ccco4)CC3)C(=O)N(Cc3cccc4ccccc34)C1=C[C@H](C(C)C)O[C@@H]2C1CC1	none (no result: MPTP block, Pemphigus Ab inh)
C=C(C)COc1ccc2c(C)c(CC(=O)OC)c(=O)oc2c1C	MPTP block 75.1 (no result: rCAG binder, ADAM17 inh, ADAM10 inh, KLK7 zymogen act) | MPTP counter 58.9
Oc1ccccc1C=NNC(=S)Nc1ccc(F)cc1	MPTP block 62.6 | MPTP counter 71.4
CC(C)(C)C(=O)Cn1c(=N)n(Cc2ccccc2Cl)c2ccccc21	MPTP block 55.6 | MPTP counter inactive | MPTP swell DR 11 | MPTP cs DR 54.9
CCOC(=O)c1ccc(NC(=O)Cc2coc3cc4c(cc23)CCC4)cc1	MPTP block 86.6 | MPTP counter 92.0
O=[N+]([O-])c1ccc2[nH]c(=S)sc2c1	MPTP block 57 (no result: Pemphigus Ab inh) | MPTP counter 77
